Reference: PubChem BioAssay (NCI)
“And” between values parts separate entries of the source, which are not always exact repeats. Equal entries are not always repeated. The panel holds about 83,000 compounds, 20% with a hit somewhere; the sample as a whole holds those more often.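 For each line, cells grew in 96-well plates with the test compound present at a single concentration for 48 hours.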 The source made the active and inactive calls.

System: SK-MEL-5 melanoma
Test: NCI-60 one-dose screen, 48 h (100 = growth as untreated, 0 = no growth, -100 = all killed)
Settings: 10 µM
Description: Growth inhibition of the SK-MEL-5 human tumor cell line is measured as a screen for anti-cancer activity. Cells are grown in 96 well plates and exposed to the test compound for 48 hours. Compounds are tested at a single concentration, which is 10^-5 M for most compounds. The reported endpoint is percent growth (GI% or GIPRCNT), where numbers from 0 - 100% represent growth inhibition, and numbers from -100% - 0 represent cell death. For example, a value of 40 represents 60% growth inhibition. A value of 0 means no net growth occurred over the course of the experiment. A value of -40 indicates 40% of cells at the beginning of the experiment died by the end of the experiment. A value of -100 means all cells are dead at the end of the experiment.
NCI-60 Human Tumor Cell Lines Screen was performed using the standard one-dose NCI protocol, which is described in more detail at https://dtp.cancer.gov/discovery_development/nci-60/default.htm.
Compounds with GIPRCNT values below 10 were considered active. Activity score was based on GIPRCNT using the following formula: […]
Score is 0 for GIPRCNT values of 100 or above, 50 for GIPRCNT values of 0, and 100 for GIPRCNT values of -100.

Row | Compound | growth
1 | CN(C)CC1(N)C(=O)NC(=O)NC1=O | 95.1% (inactive)
2 | COC(=O)C1C(O)C(C)C(O)C(C)/C=C\C=C(C)C(=O)Nc2c(C)c(OC(C)=O)c3c(c2O)C(=O)C(C)=C2OCOC(=C23)C(C)=CC(C)(O)C(O)C(C)C1O (stereo not given) | 99% (inactive)
3 | COc1ccc2c(ccc3oc([N+](=O)[O-])cc32)c1 | -80.4% (active)
4 | CN(CCCl)c1ccc(/C=C/C2=[N+](C)c3ccccc3C2(C)C)cc1 | 21.8% (inactive)
5 | CC/C(=C/c1ccc(OC)cc1)[N+](=O)[O-] | 36.2% (inactive)
6 | ClCc1ccc2ccccc2n1 | 91% (inactive)
7 | NC(=O)c1cc([N+](=O)[O-])c(Cl)c([N+](=O)[O-])c1 | 107% (inactive)
8 | CCCCCCCC[N+]12CN3CN(CN(C3)C1)C2 | 98% (inactive)
9 | O=C(CBr)Nc1ccc(Cl)cc1 | 78.3% (inactive)
10 | COc1cc([N+](=O)[O-])c2ncccc2c1[N+](=O)[O-] | 95.6% (inactive)
11 | S=C=NCCc1ccccc1 | -28.2% (active)
12 | O=[N+]([O-])/C=C/c1ccc(Cl)cc1[N+](=O)[O-] | 81.4% (inactive)
13 | Cn1c(O)c(N=O)c(=O)n(C)c1=O | 100% (inactive) and 98.1% (inactive)
14 | [O-][n+]1ccccc1S | 48.9% (inactive)
15 | Oc1ccccc1-c1ccccc1 | 102% (inactive) and 97.7% (inactive)
16 | Cc1ccc(C(=O)C2C(c3ccccc3)N2C2CCCCC2)cc1 (stereo not given) | 88.1% (inactive) and 99% (inactive)
17 | CC(=O)[O][Hg][c]1c(C)c(C)cc(C)c1C | -57.5% (active)
18 | COc1cc([C@@H]2c3cc4c(c(O)c3C[C@H]3COC(=O)[C@@H]32)OCO4)cc(OC)c1OC | -42.8% (active)
19 | COC12C(COC(N)=O)C3=C(C(=O)C(C)=C(N)C3=O)N1CC1C2N1C (stereo not given) | 11.6% (inactive)
20 | C=NCC#N | 106% (inactive) and 102% (inactive)

Row | Compound | growth
21 | COc1ccc(/C=C\[N+](=O)[O-])cc1OC | 72.6% (inactive) and 56.4% (inactive)
22 | C/C1=C\[C@H](C)C[C@H](C)OC(=O)C[C@H](c2ccc(O)cc2)NC(=O)[C@@H](Cc2c(Br)[nH]c3ccccc23)N(C)C(=O)[C@H](C)NC(=O)[C@@H](C)C1 | -74.5% (active)
23 | C[C@]12CC[C@H]3[C@@H](CCC4=CC(=O)CC[C@@H]43)[C@@H]1CC[C@@H]2OC(=O)N(CCCl)N=O | 51.3% (inactive)
24 | NNc1ccccc1 | 87.9% (inactive)
25 | CC[C@@H](C)[C@@H]1NC(=O)C(NC(=O)C(CC(C)C)N(C)C(=O)C2CCCN2C(=O)C(C)O)C(C)OC(=O)C(Cc2ccc(OC)cc2)N(C)C(=O)C2CCCN2C(=O)C(CC(C)C)NC(=O)C(C)C(=O)C(C(C)C)OC(=O)C[C@H]1O (stereo not given in full) | -98.1% (active)
26 | CC[C@@]1(O)C[C@H](OC2CC(N(C)C)C(O)C(C)O2)c2c(cc3c(c2O)C(=O)c2c(O)ccc(O)c2C3=O)[C@H]1C(=O)OC (stereo not given in full) | -100% (active)
27 | COc1cc(/C=C/[N+](=O)[O-])cc(Br)c1OC | 24.5% (inactive)
28 | O=c1[nH]c2ccccc2n1C1CCN(CCCC(c2ccc(F)cc2)c2ccc(F)cc2)CC1 | 23.6% (inactive) and -86.5% (active)
29 | CC/C(=C/c1ccc(OC)cc1OC)[N+](=O)[O-] | 38.1% (inactive)
30 | Cc1cc(C)c(C[N+](C)(C)C)c(C)c1C | 5.57% (active)
31 | O=C1CCC(=O)N1SC(Cl)(Cl)Cl | 99.5% (inactive)
32 | C#CC1(O)CCC(C(C)(C)C)CC1 (stereo not given) | 105% (inactive)
33 | O=C(O)c1cc(Cc2ccc(O)c(C(=O)O)c2)ccc1O (tested in a mixture with another compound) | 71.3% (inactive)
34 | NC(Cc1ccccc1)c1ccccc1 (stereo not given) | 94.1% (inactive) and 100% (inactive)
35 | C/C(=C\c1ccc(Cl)c(Cl)c1)[N+](=O)[O-] | 84.5% (inactive) and 101% (inactive)
36 | O=[P+](O)c1ccccc1 | 106% (inactive)
37 | CS(=N)(=O)CCC(N)C(=O)O (stereo not given) | 110% (inactive)
38 | [Cl][Hg][c]1ccc(Cl)s1 | 46% (inactive)
39 | O=[N+]([O-])/C=C/c1ccc([N+](=O)[O-])cc1 | 97.9% (inactive)
40 | O=[N+]([O-])/C=C\c1ccc2c(c1)OCO2 | 94.3% (inactive)
